Drawing on PMC8384837, “Expanding the binding specificity for RNA recognition by a PUF domain”, this text covers binding signal for twelve sequences.

Residue numbers refer to the chain shown, from its start.

Common to all, as to assay: yeast three-hybrid, YBZ-1, SC-Leu-His + 0.5 mM 3-AT, 4 days
What all share (details): tags: N-Gal4 AD-HA kept; label: inside an RPR1-promoter hybrid RNA with tandem MS2 sites; ssRNA

Assay [1] addresses PUM1 PUF domain R3-RPQ (Homo sapiens, UniProt Q14671 828-1176, C935R;R936P). In outline: (§1)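 Sequencing with Illumina followed PCR amplification of the repeat regions from transformants grown four days on SC-Leu (input) or SC-Leu-His + 0.5 mM 3-AT (selection). The transformants were strain YBZ-1 with a LexA–MS2 coat fusion and a HIS3 reporter, carrying Pumilio-1 PUF domain libraries and matching RNA elements. The interaction score is the log change in variant frequency from input to selection, computed in log2 with a pseudocount of 1 for absent variants.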

Assay [2] addresses PUM1 PUF domain R3-PFV (Homo sapiens, UniProt Q14671 828-1176, C935P;R936F;Q939V). In outline: as §1
Assay [3] has as its target PUM1 PUF domain R1-QFR R2-VFQ R7-NPG (Homo sapiens, UniProt Q14671 828-1176, S863Q;R864F;Q867R;N899V;Y900F;S1079N;N1080P;E1083G). Summed up:
as §1

The target of assay [4] is T1, PUM1 PUF domain R6-KWC (Homo sapiens, UniProt Q14671 828-1176, N1043K;Y1044W;Q1047C).
T1 sequence: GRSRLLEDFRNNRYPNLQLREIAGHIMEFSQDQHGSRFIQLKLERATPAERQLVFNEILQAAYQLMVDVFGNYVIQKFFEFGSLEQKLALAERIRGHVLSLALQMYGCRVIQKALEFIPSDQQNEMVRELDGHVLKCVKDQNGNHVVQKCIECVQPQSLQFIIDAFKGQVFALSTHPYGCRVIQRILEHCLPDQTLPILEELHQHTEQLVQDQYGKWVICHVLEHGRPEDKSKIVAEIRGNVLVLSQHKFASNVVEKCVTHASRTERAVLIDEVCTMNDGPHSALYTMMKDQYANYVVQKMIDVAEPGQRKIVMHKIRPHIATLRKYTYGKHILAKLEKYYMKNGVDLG
Summed up: as §1

Assay [5] has as its target PUM1 PUF domain R5-AAR (Homo sapiens, UniProt Q14671 828-1176, C1007A;R1008A;Q1011R). In outline: as §1
In assay [6] the target is PUM1 PUF domain R5-KRK (Homo sapiens, UniProt Q14671 828-1176, C1007K;Q1011K). Summed up: as §1
The target of assay [7] is PUM1 PUF domain R5-KVE (Homo sapiens, UniProt Q14671 828-1176, C1007K;R1008V;Q1011E). In outline: as §1
The target in assay [8] is PUM1 PUF domain R7-ISG (Homo sapiens, UniProt Q14671 828-1176, S1079I;N1080S;E1083G). Summed up:
as §1

In assay [9] the target is T2, PUM1 PUF domain R6-RWL (Homo sapiens, UniProt Q14671 828-1176, N1043R;Y1044W;Q1047L).
T2 sequence: T1 sequence with K216R, C220L
In outline:
as §1

Assay [10] concerns the target T3, PUM1 PUF domain R6-CWL (Homo sapiens, UniProt Q14671 828-1176, N1043C;Y1044W;Q1047L).
T3 sequence: T1 sequence with K216C, C220L
In outline:
as §1

Assay [11] deals with PUM1 PUF domain R3-SRF (Homo sapiens, UniProt Q14671 828-1176, C935S;Q939F). Summed up: as §1
The target in assay [12] is PUM1 PUF domain R3-FYS (Homo sapiens, UniProt Q14671 828-1176, C935F;R936Y;Q939S). In outline:
as §1

Assay [13] has as its target PUM1 PUF domain R4-VPC (Homo sapiens, UniProt Q14671 828-1176, N971V;H972P;Q975C). Summed up: as §1
Assay [14] has as its target PUM1 PUF domain R2-NWP (Homo sapiens, UniProt Q14671 828-1176, Y900W;Q903P). In outline:
as §1

The target of assay [15] is PUM1 PUF domain R8-KFY (Homo sapiens, UniProt Q14671 828-1176, N1122K;Y1123F;Q1126Y). Summed up: as §1
The target in assay [16] is PUM1 PUF domain R4-DFR (Homo sapiens, UniProt Q14671 828-1176, N971D;H972F;Q975R). Summed up: as §1
Assay [17] has as its target PUM1 PUF domain R8-HFP (Homo sapiens, UniProt Q14671 828-1176, N1122H;Y1123F;Q1126P). In outline:
as §1

The target in assay [18] is PUM1 PUF domain R8-PYC (Homo sapiens, UniProt Q14671 828-1176, N1122P;Q1126C). In outline:
as §1

Assay [19] has as its target PUM1 PUF domain R1-TKK (Homo sapiens, UniProt Q14671 828-1176, S863T;R864K;Q867K). Summed up:
as §1

Assay [20] concerns the target PUM1 PUF domain R2-RVT (Homo sapiens, UniProt Q14671 828-1176, N899R;Y900V;Q903T). In outline: as §1

For “GGCUAGAACUAGUGGAUCCCCCGGCGCCCGGCGGCUCGAGCCCGGGUAAGUGUAAUUAGUCUGCAUGCCGCCGGGCGCCAUGCCUGCAGGUCGACUCUAGAAAACAUG”, the figures for the binding signal in [1] and in [2] were 3.45 log2 enrichment (interaction score) and 2.52 log2 enrichment (interaction score), respectively.
In the case of “GGCUAGAACUAGUGGAUCCCCCGGCGCCCGGCGGCUCGAGCCCGGGUAAGUUUAAAACGUCUGCAUGCCGCCGGGCGCCAUGCCUGCAGGUCGACUCUAGAAAACAUG”, in assay [3], the binding signal is 6.82 log2 enrichment (interaction score).
For the sequence “GGCUAGAACUAGUGGAUCCCCCGGCGCCCGGCGGCUCGAGCCCGGGUAAGUGAAAAUAGUCUGCAUGCCGCCGGGCGCCAUGCCUGCAGGUCGACUCUAGAAAACAUG”, in [4], the binding signal is 6.72 log2 enrichment (interaction score).
In the case of “GGCUAGAACUAGUGGAUCCCCCGGCGCCCGGCGGCUCGAGCCCGGGUAAGUGUCAAUAGUCUGCAUGCCGCCGGGCGCCAUGCCUGCAGGUCGACUCUAGAAAACAUG”, the binding signal in assay [5] is 4.02 log2 enrichment (interaction score); in [6], 3.89 log2 enrichment (interaction score); in assay [7], 2.24 log2 enrichment (interaction score).
On to “GGCUAGAACUAGUGGAUCCCCCGGCGCCCGGCGGCUCGAGCCCGGGUAAGUUUAAAUAGUCUGCAUGCCGCCGGGCGCCAUGCCUGCAGGUCGACUCUAGAAAACAUG”, for which, in [8], the binding signal was 5.55 log2 enrichment (interaction score).
For the sequence “GGCUAGAACUAGUGGAUCCCCCGGCGCCCGGCGGCUCGAGCCCGGGUAAGUGUAAAUAGUCUGCAUGCCGCCGGGCGCCAUGCCUGCAGGUCGACUCUAGAAAACAUG”, the binding signal is 5.11 log2 enrichment (interaction score) in assay [9]; 3.76 log2 enrichment (interaction score) in assay [10]; 3.44 log2 enrichment (interaction score) in assay [2]; 2.58 log2 enrichment (interaction score) in [11]; 3.03 log2 enrichment (interaction score) in [12]; 2.65 log2 enrichment (interaction score) in assay [13]. Also, the binding signal in assay [14] was 4.83 log2 enrichment (interaction score); in assay [15], 2.5 log2 enrichment (interaction score).
With “GGCUAGAACUAGUGGAUCCCCCGGCGCCCGGCGGCUCGAGCCCGGGUAAGUGUAUAUAGUCUGCAUGCCGCCGGGCGCCAUGCCUGCAGGUCGACUCUAGAAAACAUG”, the binding signal in [16] is 6.14 log2 enrichment (interaction score).
As to “GGCUAGAACUAGUGGAUCCCCCGGCGCCCGGCGGCUCGAGCCCGGGUAAGUGUACAUAGUCUGCAUGCCGCCGGGCGCCAUGCCUGCAGGUCGACUCUAGAAAACAUG”, the binding signal was 5.83 log2 enrichment (interaction score) in [16] and 3.7 log2 enrichment (interaction score) in assay [13].
Take “GGCUAGAACUAGUGGAUCCCCCGGCGCCCGGCGGCUCGAGCCCGGGUAAGCGUAAAUAGUCUGCAUGCCGCCGGGCGCCAUGCCUGCAGGUCGACUCUAGAAAACAUG”: the binding signal in assay [17] is 6.79 log2 enrichment (interaction score); in [18] it was 3.77 log2 enrichment (interaction score); in assay [15], 2.74 log2 enrichment (interaction score).
As to “GGCUAGAACUAGUGGAUCCCCCGGCGCCCGGCGGCUCGAGCCCGGGUAAGUGUUAAUAGUCUGCAUGCCGCCGGGCGCCAUGCCUGCAGGUCGACUCUAGAAAACAUG”, the binding signal in assay [5] was 1.62 log2 enrichment (interaction score); in assay [6] it was 2.98 log2 enrichment (interaction score).
“GGCUAGAACUAGUGGAUCCCCCGGCGCCCGGCGGCUCGAGCCCGGGUAAGUGUAAAUCGUCUGCAUGCCGCCGGGCGCCAUGCCUGCAGGUCGACUCUAGAAAACAUG”: the binding signal in assay [19] is 3.92 log2 enrichment (interaction score).
For “GGCUAGAACUAGUGGAUCCCCCGGCGCCCGGCGGCUCGAGCCCGGGUAAGUGUAAAGAGUCUGCAUGCCGCCGGGCGCCAUGCCUGCAGGUCGACUCUAGAAAACAUG”, the binding signal in assay [20] was 2.17 log2 enrichment (interaction score).
